Out of some 310,000 compounds screened, about 14,000 (4.5%) showed an effect of 50% or more. Effects have a minus sign here. The full list was thinned out, with strong results kept by preference.
Each compound was assayed against human ether-à-go-go-related gene (hERG) potassium channel (human, UniProt Q12809) (assay: primary screen, population patch clamp on CHO cells stably expressing hERG; higher = less effect of the substance).
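Also: peak tail current of the secondary pulse compared with the same well before compound.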

human ether-à-go-go-related gene (hERG) potassium channel, sequence (Q12809 whole entry, looked up): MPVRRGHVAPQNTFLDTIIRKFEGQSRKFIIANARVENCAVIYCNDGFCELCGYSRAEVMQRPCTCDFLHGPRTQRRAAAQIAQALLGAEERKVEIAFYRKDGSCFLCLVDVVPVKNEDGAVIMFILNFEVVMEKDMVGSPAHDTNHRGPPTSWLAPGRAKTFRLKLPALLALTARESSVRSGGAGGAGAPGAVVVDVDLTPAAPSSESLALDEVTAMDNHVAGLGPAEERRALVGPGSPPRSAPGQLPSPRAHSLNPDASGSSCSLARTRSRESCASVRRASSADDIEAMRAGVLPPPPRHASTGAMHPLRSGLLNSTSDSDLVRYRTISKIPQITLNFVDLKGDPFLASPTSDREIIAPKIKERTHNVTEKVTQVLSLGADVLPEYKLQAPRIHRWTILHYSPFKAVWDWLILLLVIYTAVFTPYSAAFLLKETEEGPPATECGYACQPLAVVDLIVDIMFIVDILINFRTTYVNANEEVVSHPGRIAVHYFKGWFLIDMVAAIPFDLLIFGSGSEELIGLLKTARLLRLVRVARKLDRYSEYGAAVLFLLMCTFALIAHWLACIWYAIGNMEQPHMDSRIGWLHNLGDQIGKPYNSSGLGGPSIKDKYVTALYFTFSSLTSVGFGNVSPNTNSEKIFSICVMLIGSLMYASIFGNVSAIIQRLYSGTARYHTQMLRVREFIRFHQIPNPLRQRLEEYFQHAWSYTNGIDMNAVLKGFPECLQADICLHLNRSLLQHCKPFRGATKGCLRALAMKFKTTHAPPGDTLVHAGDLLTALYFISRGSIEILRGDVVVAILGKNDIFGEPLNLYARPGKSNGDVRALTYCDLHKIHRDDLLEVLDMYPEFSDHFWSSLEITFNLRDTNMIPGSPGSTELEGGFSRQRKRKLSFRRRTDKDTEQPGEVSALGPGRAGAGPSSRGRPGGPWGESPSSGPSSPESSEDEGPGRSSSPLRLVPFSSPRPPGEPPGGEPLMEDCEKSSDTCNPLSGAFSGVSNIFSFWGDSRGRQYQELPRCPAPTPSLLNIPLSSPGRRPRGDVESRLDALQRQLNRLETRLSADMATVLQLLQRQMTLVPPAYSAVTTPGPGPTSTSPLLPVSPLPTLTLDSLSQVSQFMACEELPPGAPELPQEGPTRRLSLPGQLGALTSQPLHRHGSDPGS

Structure (SMILES)	hERG current change (%, negative = inhibition) at 10uM [%]
COC(=O)c1ccc(C2NC(=O)c3c(sc(C)c3C)N2)cc1 (stereo not drawn)	10.7
Cc1cc(C)c(NC(=O)CCCOC(=O)C2=COCCO2)c(C)c1	16.1
COc1cccc(-n2nnc3c(=O)n(CC(=O)OCc4ccccc4)cnc32)c1	9.39
Cc1ccc(NC(=S)N(CCN(C)C)Cc2cc3cc(C)ccc3[nH]c2=O)cc1	-43.5
CN1CCC(OC(=O)Cc2ccccc2)CC1.Cl	5.22
COc1ccc(O)c(CN2CCN(CCCc3ccccc3)C(CCO)C2)c1 (stereo not drawn)	-68.2
CCCCNC(=O)c1nc2ncc(Br)cn2n1	-21
COc1ccc(C(=O)N2CCC(C(=O)Nc3ccc(C)cc3)CC2)cc1	-75.9
O=c1cc(CSc2nnc(-c3cccs3)n2Cc2ccccc2)nc2sc3ccccc3n12	-53.5
CCOC(=O)c1c(C)nsc1NC(=O)c1ccco1	-4.79
O=C(O)C(=O)O.OCCN(Cc1ccccc1)Cc1ccccc1O	5.17
CCCc1nn2c(=O)cc(CSCC(=O)Nc3ccccc3OC)nc2s1	14.8
CCOc1ccc(NC(=O)CN(C)C(=O)c2ccc(N3CCOCC3)c([N+](=O)[O-])c2)cc1OCC	-19.1
O=C(O)Cn1c(=O)c2c(c3ccccc31)CCC2	11.9
O=C(CSc1nnc2ccc(-c3ccccn3)nn12)Nc1ccc(F)cc1F	-18
COc1ccc(C(CNC(=O)c2cccc(NS(=O)(=O)c3ccccc3)c2)N(C)C)cc1 (stereo not drawn)	-46.4
CC(=O)c1ccc(N2C(=NC(=O)C3CCCO3)SC3CS(=O)(=O)CC32)cc1 (stereo not drawn)	-39.7
CCOc1ccc2nc(N3CCCC(C(=O)NC4CCCC4)C3)sc2c1 (stereo not drawn)	-0.903
CN(C)c1cc(-c2ccc(Cl)cc2)oc(=O)c1Cl	-6.67

Structure (SMILES)	hERG current change (%, negative = inhibition) at 10uM [%]
CCOCCN1CCN(c2nnc3n2-c2ccc(Cl)cc2C(c2ccccc2Cl)=NC3)CC1.O=CO	-76.5
CCOC(=O)c1c(C)nc(C)c(C(=O)OCC)c1-c1ccc(Br)cc1	-29.7
CCOCCCNC(=O)c1cc2cc3cc(OC)ccc3nc2o1	-7.74
Cc1ccc(Nc2ncc3c(n2)CC(C)(C)CC3=O)cc1	-10
CCCCCCCN1C/C=C\C(c2ccc(OC)cc2)N(Cc2ccc(F)cc2)C(=O)[C@H]1Cc1ccccc1 (stereo partly drawn)	8.55
Cc1ccc(NC(=O)CN2CCN(Cc3ccccc3)CC2)c(Br)c1.Cl	-72.5
O=C1N=C(N2CCCC2C(=O)O)S/C1=C\c1ccco1 (stereo not drawn)	35
CC1(C)CC(N2CCC(=O)NC2=S)CC(C)(C)N1	3.04
CN(CC(=O)OCC(N)=O)S(=O)(=O)c1ccc(Cl)cc1	33.6
CC(=O)c1ccc(Sc2nnc(C)s2)c([N+](=O)[O-])c1	1.07
CC(C(=O)Nc1cc([N+](=O)[O-])ccc1Cl)N1CCN(c2ccccc2)CC1 (stereo not drawn)	12.3
Nc1c2c(nc3ccccc13)CCC2.O=C(O)/C=C/C(=O)O	-18.2
CCN(CC)CCNC(=O)c1cc([N+](=O)[O-])c(N(C)C)cc1OC.Cl	-12
O=C(O)c1ccccc1C(=O)NCCCn1ccnc1	18.4
CCCNC(=O)c1nc2ncc(Br)cn2n1	-31.1
COCCN(C(=O)c1ccco1)c1nc(-c2ccccc2)cs1	4.36
CCOc1ccc(OCC(=O)Nc2ccc(S(=O)(=O)Nc3cc(C)nc(C)n3)cc2)cc1	16.4
Cn1c(SCC(=O)Nc2nccs2)nnc1C12CC3CC(CC(C3)C1)C2	-6.22
Cc1ccc2occ(/C=N/NC(=O)[C@@H](N)Cc3ccccc3)c(=O)c2c1.Cl	-22.5

Structure (SMILES)	hERG current change (%, negative = inhibition) at 10uM [%]
COc1cccc(OCC(O)CN2CCc3ccccc3C2)c1.Cl (stereo not drawn)	-71.1
O=C1NC(=O)C(=Cc2cc([N+](=O)[O-])ccc2N2CCCCC2)C(=O)N1	7.84
O=C(O)c1c(C(=O)O)c(-c2ccc(Br)cc2)n2c1CSC2	15
O=C(Cc1ccccn1)c1ccccc1	30.3
Cc1nc2c(-c3ccccc3)cnn2c(N2CCOCC2)c1C	11.8
COc1ccccc1C(=O)NNC1=C(C(=O)C(F)(F)F)CCC1	-2.03
Cc1cccc(NC(=O)CN2CCN(C(=O)C3CCCO3)CC2)c1C (stereo not drawn)	9.91
COc1ccccc1C1NC(=O)NC(C)=C1C(=O)OC1CCCCC1 (stereo not drawn)	6.66
COc1ccc(Cn2c(C)nc3ccc([N+](=O)[O-])cc3c2=O)cc1	-20
O=C1C2=C(SCCS2)C(=O)N1CCCO	4.66
COc1ccc(N2CCN(C(=O)c3ccc(CS(=O)Cc4ccc(Cl)cc4)o3)CC2)cc1 (stereo not drawn)	-50.1
CCOC(=O)c1oc2ccccc2c1NC(=O)CN1CCN(C)CC1	-58.4
CC(C)NC(=O)c1ccc(S(=O)(=O)N(C)C)cc1	0.0301
COc1ccc(N2CCN(C(=O)NC3CC(=O)N(c4ccc(OC)cc4)C3)CC2)cc1 (stereo not drawn)	-35.9
Cc1ccc(C(NC(=O)c2cccc(S(=O)(=O)N3CCN(C)CC3)c2)c2ccccc2)cc1 (stereo not drawn)	-61.8
CCC1CCCCN1C(=O)NC(=O)c1ccccc1 (stereo not drawn)	30.3
CCN(Cc1ccccc1)S(=O)(=O)c1cc(C(=O)NCCCN(C)C)ccc1OC	-50.3
O=C(NCCCn1ccnc1)C(=O)NCC(c1ccco1)N1CCN(c2ccccc2)CC1 (stereo not drawn)	1.01
Cl.O=C(CN1CCC(n2nnc3cc(F)ccc32)CC1)NCc1ccco1	-35.6

Reference: article PMC4336329 (PLoS ONE, 2015)
